About 2,500 (0.83%) of roughly 300,000 compounds were called active. The sample holds actives, similar compounds and a random draw of the others, so the mix is not that of the screen. Rule as the data show it: active = inhibition above about 60%; inconclusive = no clear call, values can overlap the other calls; inactive = below that.
Assay: 5' untranslated region of α-synuclein, MLPCN primary screen (AID 1813);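 also: H4 neuroglioblastoma cells stably carrying SNCA 5'UTR luciferase fusion; 0% = DMSO wells and 100% = positive control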
Details: alpha-synuclein 5'UTR reporter, inhibitor activity; stronger effect = higher value; tested at 7.5 µM

inhibition, inactive:
Cc1cccn2c(=O)c3cc(C(=O)NCC4CCCO4)c(=N)n(Cc4ccc(F)cc4)c3nc12 (stereo unspecified) 9.52%
C=CCn1c(C)cc(C(=O)CN2C(=O)c3ccccc3C2=O)c1C 47.1%
O=C(CCCO)N/N=C/c1cc(Br)ccc1O -18.4%
COc1cc2cc(C(=O)N/N=C/c3cccc(OC)c3OC)[nH]c2cc1OC 22.3%
Cc1cccc(OCC(=O)NCCCNC(=O)c2ccccn2)c1 8.27%
CCc1cc(-c2nnc(SCC(=O)NC3CC3)n2C)cs1 -4.18%
O=C(CN1CCN(c2ccccn2)CC1)N1CCc2ccccc21 -26.8%
Cc1nn(CC(=O)Nc2nc3ccccc3s2)c(C)c1[N+](=O)[O-] 5.8%
CC(Sc1nnc(COc2ccccc2)n1-c1ccccc1)C(=O)O (stereo unspecified) -1.97%
CCn1c(=O)c(C(=O)NCc2ccc3c(c2)OCO3)c(O)c2ccccc21 11.8%
CCCCN(C)CCC(=O)Nc1ccc(Cl)cc1 -18.3%
CC(Oc1ccccc1)C(=O)NN1Cc2ccccc2C1=N (stereo unspecified) -12.4%
COc1ccc2c(C(=O)c3ccc(C)cc3)n(CCC(N)=O)[n+]([O-])c2c1 -21.1%
COc1cccc(-c2cc(C(=O)N3CCN(c4ccccc4OC)CC3)no2)c1 -4.47%
Cc1ccc(S(=O)(=O)CCC(=O)Nc2nnc(CC(C)C)s2)cc1 -17%
CCCC1=Nc2cc(C(=O)NCCN3CCCC3)ccc2Sc2ccccc21 -14.6%
CC(C)CC[n+]1ccn(C2=C([O-])c3ccccc3C(=O)/C2=N\S(=O)(=O)c2ccccc2)c1 -27.8%
Cc1ccc2nc(SC(C)C(=O)NCc3ccco3)[nH]c2c1 (stereo unspecified) 30%
O=C(CNC(=O)Cc1ccccc1)NCC(=O)OCC(=O)c1ccccc1Cl -27.1%
CCn1c(CNC(=O)c2cc(OC)c(OC)c(OC)c2)cc2cc(C)ccc21 -1.14%
CC(C)C(NS(=O)(=O)c1cccs1)C(=O)Nc1nc(C(C)(C)C)cs1 (stereo unspecified) 24.5%
COc1ccc(C(=O)NCC2CCCN2S(=O)(=O)c2cccs2)cc1OC (stereo unspecified) 19.5%
Cc1n[nH]c(=O)c2c(NC(=O)CSc3ccccc3F)oc(C)c12 -9.19%
O=C1CCC([N+](=O)[O-])C(c2ccccc2Br)N1 (stereo unspecified) 0.315%
O=C(NCCCCCCCCCNC(=O)C(F)(F)F)C(F)(F)F 9.8%
C=CCNC(=S)NNc1ncnc2sc3c(c12)CC(C)(C)OC3 5.75%
COc1ccc(CCNC(=O)c2c(C)nn(-c3ccccc3)c2Cl)cc1 14.8%
Cc1nc2ccccn2c1C(=O)NN=C1CCN(C)CC1 18%
O=C(O)c1cc2c(cc1NC(=O)c1c(F)cccc1Cl)OCCCO2 23.8%
COc1ccccc1/C=N/Nc1nc(C)c(C(C)=O)s1 -154%
CC1(c2ccc(Cl)cc2)NC(=O)N(CC(=O)c2ccc3c(c2)OCO3)C1=O (stereo unspecified) -7.93%
Cc1ccccc1NC(=O)CCNS(=O)(=O)c1ccc2[nH]c(=O)oc2c1 6.01%
Cc1cc(C(F)F)nn1CC(=O)NC1CCCCCC1 -7.74%
O=C1CCCC2=C1C(c1cccs1)n1nc(SCc3ccccc3)nc1N2 (stereo unspecified) 37.2%
CSc1nc2ccc(S(=O)(=O)N3CCc4ccccc43)cc2s1 1.39%
CCOc1ccc(CC(=O)NCCS(=O)(=O)N2CCN(c3ccccc3)CC2)cc1 13.9%
COc1cccc2c(N/N=C/c3ccco3)cc(C)nc12 -38.3%
Cc1nc2c(c(C)nn2-c2ccccc2)c(C)c1C -0.524%
O=[n+]1c2c(n([O-])c3cc(Br)ccc31)CCC2 10.3%
Cc1ccc(SCc2c(C(=O)N/N=C/c3cccnc3)nnn2-c2nonc2N)cc1 -2.9%
COc1ccc2c(c1)cc1n2CCN=C1NN -27.8%
Cc1ccc(-n2c(O)c(C=Nc3ccc(S(=O)(=O)Nc4ncccn4)cc3)c3ccccc3c2=O)cc1C 13.1%
CC1(C)OC(=O)N2CCc3ccccc3C21C (stereo unspecified) -10.7%
CC1=NN(/C(=N\c2nnc(C)s2)Nc2ccccc2)[C@H](c2ccc(C)cc2)S1 -19.5%
CN(C)c1nc(N)nc(CSc2ccccn2)n1 -19.1%
C/C(=N\NC(=O)Cc1ccc(F)cc1)c1ccc(F)cc1 20.6%
CC1CC(C)CN(C(=O)C2CC(=O)N(c3ccc(F)cc3)C2)C1 (stereo unspecified) 10.4%
Cc1cn(C2C=CC(CO)O2)c(=O)[nH]c1=O (stereo unspecified) -0.0254%

inhibition, active:
COC(=O)Cc1csc(/N=C/c2c(O)n(-c3cccc(C(F)(F)F)c3)c(=O)c3ccccc23)n1 81.8%
CCOc1cc2[nH]c(=S)n(Cc3ccc(C(=O)N4CCN(C)CC4)cc3)c(=O)c2cc1OCC 86.1%
O=S(=O)(c1ccc(Br)cc1)N1CCC(c2nc3ccccc3[nH]2)CC1 78.3%
COc1ccc(C)c(Cn2c(-c3nonc3N)nc3ccccc32)c1 76.2%
Cc1cccc2cc3c(N)c(C(=O)N4CCCc5ccccc54)sc3nc12 85.2%
Oc1c(Cl)cc(Cl)c(Cl)c1Cc1c(O)c(Cl)cc(Cl)c1Cl 77.3%
COc1ccc(/C=C/C(=O)Nc2ccc(C34CC5CC(CC(O)(C5)C3)C4)cc2)cc1OC 76.5%
Cc1oc2c(c1C(=O)N1CCOCC1)C(=O)c1ccccc1C2=O 101%
O=[N+]([O-])/C=C/c1ccc2c(ccn2Cc2ccccc2)c1 84.5%
O=C(NC(Nc1nc2ccc([N+](=O)[O-])cc2s1)(C(F)(F)F)C(F)(F)F)c1ccccc1 94.1%
CCN(CC)CCOc1ccc2c(c1)C(=NNC(=O)c1ccccn1)c1cc(OCCN(CC)CC)ccc1-2 109%
CC(=O)NNC(=O)c1csc(Cc2c(Cl)sc3ccc(Cl)cc23)n1 67.1%
CC[n+]1cc(C)ccc1/C=C/c1ccc(N(C)C)cc1 90.6%

— PubChem BioAssay AID1813 (Broad Institute, 2009)
